Source: PubChem BioAssay AID1159580 (chemical genetic matrix, 2015)
Screen size: about 5,500 compounds; about 2,000 (36%) were called active. Roughly 18% stayed inconclusive and do not appear here. Cut-off read from the data, not from the text of the source: active = normalized growth mostly below about 0.91 (no sharp cut-off); inconclusive = no clear call, values can overlap the other calls; inactive = mostly above about 0.92. This is one part of the list.

Assay: chemical genetic growth profiling, strain panel (AID 1159580);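 note: tested at 20 µM; growth read once vehicle control cultures reached saturation at 30 °C; 1 = growth at the plate median or of vehicle wells; lower values mean less growth of the strain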
Conditions: growth OD

Measured: normalized growth

CC1[C@H](C)OC(=O)CC(O)CC(O)CC(O)CCC(O)C(O)C[C@]2(O)CC(O)C(C(=O)O)C(CC(OC3O[C@H](C)[C@@H](O)[C@H](N)[C@@H]3O)/C=C/C=C/C=C/C=C/CC/C=C/C=C/[C@H](C)[C@H]1O)O2 (stereo partly specified)
inactive: S. cerevisiae deletion strains, locus YKL160W, strain elf1, stronger effect = lower value 0.952 | S. cerevisiae deletion strains, locus YKR091W, strain srl3, stronger effect = lower value 0.986 | S. cerevisiae deletion strains, locus YLR320W, strain mms22, stronger effect = lower value 1 | S. cerevisiae deletion strains, locus YMR205C, strain PFK2, stronger effect = lower value 0.916 | S. cerevisiae deletion strains, locus YNR049C, strain mso1, stronger effect = lower value 0.951 | S. cerevisiae deletion strains, locus YOL012C, strain htz1 0.206 | S. cerevisiae deletion strains, locus YOR070C, strain gyp1, stronger effect = lower value 0.95 | S. cerevisiae deletion strains, locus YOR270C, strain vph1, stronger effect = lower value 0.837 | S. cerevisiae deletion strains, locus YOR290C, strain snf2, stronger effect = lower value 1.01 | S. cerevisiae deletion strains, locus YPL240C, strain hsp82, stronger effect = lower value 0.943
active: S. cerevisiae deletion strains, locus YKL009W, strain mrt4, stronger effect = lower value 0.0887 | S. cerevisiae deletion strains, locus YKL068W, stronger effect = lower value 0.0555 | S. cerevisiae deletion strains, locus YKL085W, strain MDH1 (second series), stronger effect = lower value 0.0538 | S. cerevisiae deletion strains, locus YKL085W, strain MDH1, stronger effect = lower value 0.0538 | S. cerevisiae deletion strains, locus YKL190W, strain CNB1, stronger effect = lower value 0.193 | S. cerevisiae deletion strains, locus YKR001C, strain vps1, stronger effect = lower value 0.0857 | S. cerevisiae deletion strains, locus YKR026C, strain gcn3, stronger effect = lower value 0.0734 | S. cerevisiae deletion strains, locus YLL001W, strain dnm1, stronger effect = lower value 0.759 | S. cerevisiae deletion strains, locus YLL026W, stronger effect = lower value 0.446 | S. cerevisiae deletion strains, locus YLL041C, strain sdh2, stronger effect = lower value 0.913 | S. cerevisiae deletion strains, locus YLR027C, strain aat2, stronger effect = lower value 0.633 | S. cerevisiae deletion strains, locus YLR039C, strain RIC1, stronger effect = lower value 0.0871 | S. cerevisiae deletion strains, locus YLR058C, strain SHM2, stronger effect = lower value 0.374 | S. cerevisiae deletion strains, locus YLR102C, strain apc9, stronger effect = lower value 0.283 | S. cerevisiae deletion strains, locus YLR113W, strain HOG1, stronger effect = lower value 0.124 | S. cerevisiae deletion strains, locus YLR221C, strain rsa3, stronger effect = lower value 0.36 | S. cerevisiae deletion strains, locus YLR258W, strain gsy2, stronger effect = lower value 0.857 | S. cerevisiae deletion strains, locus YLR262C, strain YPT6 (second series), stronger effect = lower value 0.799 | S. cerevisiae deletion strains, locus YLR262C, strain YPT6, stronger effect = lower value 0.0948 | S. cerevisiae deletion strains, locus YLR268W, strain sec22, stronger effect = lower value 0.119 | S. cerevisiae deletion strains, locus YLR330W, strain CHS5, stronger effect = lower value 0.176 | S. cerevisiae deletion strains, locus YLR342W, strain FKS1 (second series), stronger effect = lower value 0.126 | S. cerevisiae deletion strains, locus YLR342W, strain FKS1, stronger effect = lower value 0.376 | S. cerevisiae deletion strains, locus YLR357W, strain rsc2, stronger effect = lower value 0.123 | S. cerevisiae deletion strains, locus YLR370C, strain arc18, stronger effect = lower value 0.0729 | S. cerevisiae deletion strains, locus YLR371W, strain rom2, stronger effect = lower value 0.112 | S. cerevisiae deletion strains, locus YLR384C, strain iki3, stronger effect = lower value 0.907 | S. cerevisiae deletion strains, locus YLR418C, strain cdc73, stronger effect = lower value 0.202 | S. cerevisiae deletion strains, locus YML016C, strain PPZ1, stronger effect = lower value 0.841 | S. cerevisiae deletion strains, locus YML032C, strain rad52, stronger effect = lower value 0.333 | S. cerevisiae deletion strains, locus YML120C, strain ndi1, stronger effect = lower value 0.0634 | S. cerevisiae deletion strains, locus YML124C, strain tub3, stronger effect = lower value 0.103 | S. cerevisiae deletion strains, locus YMR058W, strain fet3, stronger effect = lower value 0.318 | S. cerevisiae deletion strains, locus YMR078C, strain ctf18, stronger effect = lower value 0.612 | S. cerevisiae deletion strains, locus YMR125W, strain sto1, stronger effect = lower value 0.112 | S. cerevisiae deletion strains, locus YMR129W, stronger effect = lower value 0.0795 | S. cerevisiae deletion strains, locus YMR223W, strain ubp8, stronger effect = lower value 0.0876 | S. cerevisiae deletion strains, locus YMR231W, strain pep5, stronger effect = lower value 0.839 | S. cerevisiae deletion strains, locus YMR263W, strain SAP30, stronger effect = lower value 0.0585 | S. cerevisiae deletion strains, locus YMR307W, strain GAS1, stronger effect = lower value 0.103 | S. cerevisiae deletion strains, locus YNL067W, strain RPL9B, stronger effect = lower value 0.0572 | S. cerevisiae deletion strains, locus YNL071W, strain lat1, stronger effect = lower value 0.885 | S. cerevisiae deletion strains, locus YNL128W, strain TEP1, stronger effect = lower value 0.0617 | S. cerevisiae deletion strains, locus YNL153C, strain GIM3, stronger effect = lower value 0.0492 | S. cerevisiae deletion strains, locus YNL183C, strain NPR1, stronger effect = lower value 0.00104 | S. cerevisiae deletion strains, locus YNL209W, strain ssb2, stronger effect = lower value 0.816 | S. cerevisiae deletion strains, locus YNL233W, strain BNI4, stronger effect = lower value 0.135 | S. cerevisiae deletion strains, locus YNL248C, strain rpa49, stronger effect = lower value 0.104 | S. cerevisiae deletion strains, locus YNL250W, strain rad50, stronger effect = lower value 0.0643 | S. cerevisiae deletion strains, locus YNL271C, strain bni1, stronger effect = lower value 0.0657 | S. cerevisiae deletion strains, locus YNL298W, strain CLA4, stronger effect = lower value 0.0613 | S. cerevisiae deletion strains, locus YNL307C, strain MCK1, stronger effect = lower value 0.0855 | S. cerevisiae deletion strains, locus YNL322C, strain KRE1 (second series), stronger effect = lower value 0.695 | S. cerevisiae deletion strains, locus YNL322C, strain KRE1, stronger effect = lower value 0.0469 | S. cerevisiae deletion strains, locus YNR052C, strain pop2, stronger effect = lower value 0.0638 | S. cerevisiae deletion strains, locus YOL006C, strain TOP1, stronger effect = lower value 0.276 | S. cerevisiae deletion strains, locus YOL147C, strain pex11, stronger effect = lower value 0.111 | S. cerevisiae deletion strains, locus YOR001W, strain rrp6, stronger effect = lower value 0.102 | S. cerevisiae deletion strains, locus YOR061W, strain CKA2, stronger effect = lower value 0.41 | S. cerevisiae deletion strains, locus YOR069W, strain VPS5, stronger effect = lower value 0.156 | S. cerevisiae deletion strains, locus YOR080W, strain dia2, stronger effect = lower value 0.826 | S. cerevisiae deletion strains, locus YOR083W, strain WHI5, stronger effect = lower value 0.798 | S. cerevisiae deletion strains, locus YOR106W, strain vam3, stronger effect = lower value 0.284 | S. cerevisiae deletion strains, locus YOR136W, strain idh2, stronger effect = lower value 0.221 | S. cerevisiae deletion strains, locus YOR144C, strain elg1, stronger effect = lower value 0.123 | S. cerevisiae deletion strains, locus YOR184W, strain ser1, stronger effect = lower value 0.0785 | S. cerevisiae deletion strains, locus YOR231W, strain MKK1, stronger effect = lower value 0.105 | S. cerevisiae deletion strains, locus YOR265W, strain rbl2, stronger effect = lower value 0.887 | S. cerevisiae deletion strains, locus YOR316C, strain cot1, stronger effect = lower value 0.236 | S. cerevisiae deletion strains, locus YPL051W, strain arl3, stronger effect = lower value 0.885 | S. cerevisiae deletion strains, locus YPL055C, strain LGE1, stronger effect = lower value 0.0909 | S. cerevisiae deletion strains, locus YPL078C, strain atp4, stronger effect = lower value 0.757 | S. cerevisiae deletion strains, locus YPL106C, strain sse1, stronger effect = lower value 0.229 | S. cerevisiae deletion strains, locus YPL241C, strain CIN2, stronger effect = lower value 0.182 | S. cerevisiae deletion strains, locus YPL256C, strain CLN2, stronger effect = lower value 0.116 | S. cerevisiae deletion strains, locus YPR119W, strain clb2, stronger effect = lower value 0.271 | S. cerevisiae deletion strains, locus YPR141C, strain kar3, stronger effect = lower value 0.0655 | S. cerevisiae deletion strains, locus YPR163C, strain tif3, stronger effect = lower value 0.152 | S. cerevisiae deletion strains, locus YPR167C, strain met16, stronger effect = lower value 0.0932 | S. cerevisiae deletion strains, strain wtn01, stronger effect = lower value 0.0877 | S. cerevisiae strains, strain wild type, stronger effect = lower value 0.0547
